Measured values from the supplement of paper PMC3334620.
The full ranking holds about 33,000 sequences; the median of “E-score (-0.5 to 0.5)” is about -0.036, and the highest 2% start at about 0.37. The list comes from a sample in which the highest values are over-represented; it also holds similar and randomly drawn sequences.

target: T1, Yer064c (UniProt P40041); assay: PBM E-score (8-mer binding enrichment) (E-score (-0.5 to 0.5)); higher = stronger / more preferred TF binding; conditions: protein concentration: 200 nM; construct: GST-full length
T1 sequence: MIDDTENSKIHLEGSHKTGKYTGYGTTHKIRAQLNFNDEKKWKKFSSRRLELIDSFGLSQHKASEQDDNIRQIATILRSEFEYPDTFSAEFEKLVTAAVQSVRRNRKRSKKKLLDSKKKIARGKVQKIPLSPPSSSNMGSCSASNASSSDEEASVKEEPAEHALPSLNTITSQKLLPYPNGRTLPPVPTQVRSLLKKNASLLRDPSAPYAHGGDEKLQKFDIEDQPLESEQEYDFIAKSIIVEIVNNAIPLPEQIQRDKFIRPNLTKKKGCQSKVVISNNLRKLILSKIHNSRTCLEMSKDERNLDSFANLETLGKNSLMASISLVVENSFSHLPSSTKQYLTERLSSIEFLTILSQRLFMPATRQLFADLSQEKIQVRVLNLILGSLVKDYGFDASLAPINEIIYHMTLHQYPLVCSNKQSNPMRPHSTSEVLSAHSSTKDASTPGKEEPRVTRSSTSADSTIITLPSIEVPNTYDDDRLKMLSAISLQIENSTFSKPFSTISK
Experimental: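 Universal 'all 10-mer' protein binding microarrays (Agilent AMADID 015681) probed with GST-tagged S. cerevisiae TFs (full-length or DBD) made by in vitro transcription/translation (PURExpress), about 100-200 nM. Bound TF was detected with fluorescent anti-GST. Each ungapped 8-mer (which stands for itself and its reverse complement) is scored by the PBM enrichment score (E-score), a modified Wilcoxon-Mann-Whitney statistic from -0.5 to +0.5, computed with the Universal PBM Analysis Suite. Scale: above 0.35 generally sequence-specific binding.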

| Sequence | PBM E-score |
| --- | --- |
| ATGCGGCG | -0.174 |
| ATTCAGGG | 0.0298 |
| ACTTTACT | 0.159 |
| AATGAGAC | 0.257 |
| CACTACCA | -0.0175 |
| GGCGAATA | -0.0639 |
| ACGGAGTG | -0.215 |
| ATGATTCA | 0.49 |
| AAGAGTGG | -0.242 |
| ACTGATTA | 0.343 |
| TTTAGAAA | 0.0151 |
| AATCTTCG | 0.25 |
| GGTACTTA | -0.0396 |
| AAAAACCT | 0.111 |
| CGTCAAAG | 0.0679 |
| ATCATGAC | 0.369 |
| ATTGAGTG | 0.149 |
| CGTCGTGC | -0.106 |
| GGGATTAA | 0.166 |
| CCCCTGCC | -0.204 |
| CACTATAC | -0.184 |
| AGTGGGCC | -0.307 |
| CGAAGCCA | 0.0935 |
| ACTCATTA | 0.372 |
| GTCATGAC | 0.432 |

| Sequence | PBM E-score |
| --- | --- |
| CAATCGAC | 0.0905 |
| AAGACTAC | 0.413 |
| CGCACAAG | 0.0388 |
| AATGGAGA | -0.0502 |
| AGGCTACG | -0.232 |
| ATTAGTCC | 0.373 |
| AGACCAAA | 0.0161 |
| AACTACGC | 0.0819 |
| ACGCATGA | 0.146 |
| GATTCAGC | 0.258 |
| TAAAGTTA | 0.106 |
| CCTGCGCA | -0.352 |
| ATAGTCAC | 0.481 |
| AAATGATT | 0.437 |
| GATTAACA | 0.367 |
| CAACTCCC | -0.15 |
| ATGAGGGG | -0.125 |
| TATTAACA | 0.0799 |
| CCGGAGTA | 0.0206 |
| AACTGGCT | -0.28 |
| GTATTGTA | -0.0603 |
| CTTGATTC | 0.324 |
| GTAGGAAA | 0.00646 |
| ATGATTGA | 0.423 |
| TACGACTA | 0.415 |

| Sequence | PBM E-score |
| --- | --- |
| CGGCGATC | -0.0422 |
| AGTACTCG | 0.261 |
| CGCAGTCC | 0.134 |
| AGCGAGGC | -0.282 |
| GCGTAGCC | 0.074 |
| AGAGTCAT | 0.492 |
| ACTAATCG | 0.226 |
| CGTCAACG | 0.0184 |
| CCTCATGC | -0.144 |
| CAGGACTA | 0.262 |
| AATCACCG | 0.42 |
| AGACTAGC | 0.251 |
| CGCTGCTC | -0.243 |
| CCACAAAG | -0.0168 |
| GACTCGCC | 0.371 |
| CCGTAATA | 0.0217 |
| ACTCAGCT | 0.216 |
| ATGACTTC | 0.469 |
| AAGACTGC | 0.137 |
| TGAGTCCA | 0.397 |
| ATTGAGTA | 0.282 |
| GGCTATCA | -0.11 |
| AAATGATA | 0.104 |
| CAATCAAG | 0.212 |
| CAGACTCA | 0.396 |

| Sequence | PBM E-score |
| --- | --- |
| CGAGCCGC | -0.00093 |
| CCTTAGCG | 0.0566 |
| TCCCAGCA | -0.0166 |
| CCGCTAGC | -0.334 |
| ACAACATC | -0.143 |
| CGAGAACA | 0.0131 |
| ACTCACTC | 0.371 |
| CGGGACCA | -0.208 |
| AATCGCTC | 0.211 |
| CGTTAGAC | -0.00028 |
| AATATATC | -0.0361 |
| CACTCCAC | 0.0622 |
| AGGATTTC | -0.125 |
| CACTATTA | 0.0522 |
| AAGTCGTA | 0.328 |
| ACCAGTCA | 0.369 |
| GACGACGC | -0.226 |
| ACAGTCGG | 0.181 |
| CGATTACA | 0.101 |
| AGAGTCCT | 0.298 |
| ACGAATCC | 0.171 |
| AAGTGATT | 0.394 |
| CGCGACAA | 0.124 |
| GCATCATA | 0.0926 |
| CGTCGCTC | -0.159 |
